Inconclusive results are not listed. The source made the active and inactive calls. Unless noted, calls come from the whole dose curve; as a rule, active = well fitted curve in the direction sought with a large enough effect in the repeat runs; inconclusive = weak or mixed curves; inactive = no such curve, though single readings can be large; an effect the other way counts as inactive or inconclusive.
Columns and labels:
[1] = qHTS assay to identify small molecule antagonists of the estrogen receptor alpha (ER-alpha) signaling pathway using the BG1 cell line in the presence of 0.1 nM 17-beta-estradiol - cell viability counter screen (AID 1259241); note: nearly all actives have a fitted effect of over 40% in size
Outline: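 In this screen, hormone-deprived VM7Luc4E2 cells were seeded at 4,000 per well, dosed with compound and 0.1 nM estradiol final, and incubated 22 hr at 37C and 5% CO2; fluorogenic live-cell protease signal reported viability.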

[2] = qHTS assay to identify small molecule antagonists of the androgen receptor (AR) signaling pathway using the MDA cell line in the presence of 0.5 nM R1881 - cell viability counter screen (AID 1259242); note: nearly all actives have a fitted effect of over 45% in size; note: potency is the fitted concentration of half-maximal effect
Outline: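 Steps: plate MDA-kb2 cells, rest 5 hr at 37C without CO2; pin in compounds in DMSO; add R1881 to 0.5 nM final; incubate 16 hr; add CellTiter-Fluor, 30 min; read fluorescence.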

[3] = qHTS assay to identify small molecule HDAC inhibitors (AID 1259364);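 note: wild-type HCT-116 cells with endogenous class I/II HDAC activity; top concentration of the series differs between compounds; nearly all actives have a fitted effect of over 45% in size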
Outline: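 Cells (HCT-116, wild type) are seeded at 1,500 per well, incubated overnight, treated with compound in DMSO for 2 hr, then developed with HDAC-Glo I/II reagent for 30 min at room temperature.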

[4] = qHTS assay to identify small molecule HDAC inhibitors - cell viability counter screen (AID 1259365); note: series mostly up to about 92 µM; nearly all actives have a fitted effect of over 50% in size
Outline: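 Measured quantity is CellTiter-Glo luminescence from wild-type HCT-116 cells after compound incubation of 2hr at 37C, 5% CO2; reagent developed 30min at room temperature.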

[5] = qHTS assay to identify small molecule agonists of the sonic hedgehog signaling (Shh) pathway - cell viability counter screen (AID 1259366); note: nearly all actives have a fitted effect of over 50% in size; note: potency is the fitted concentration of half-maximal effect
Outline: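 In quantitative high-throughput format, 3T3 Gli1-Luc cells were exposed to compounds for 24hr and multiplexed for viability using CellTiter-Fluor, incubated 1hr at 37C before the fluorescence read.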

[6] = qHTS assay to identify small molecule antagonists of the sonic hedgehog signaling (Shh) pathway - cell viability counter screen (AID 1259367); note: nearly all actives have a fitted effect of over 55% in size
Outline: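 Viability was read by CellTiter-Fluor fluorescence in the same wells, reagent added 23 hr into compound treatment and incubated 1 hr at 37C. The 3T3 Gli1-Luc reporter cells (2,000/well) received conditioned medium after compound and ran 24 hr.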

[7] = qHTS assay to identify small molecule phospholipidosis (PLD) inducers (AID 1259344; active = well fitted curve in the direction sought with a large enough effect; an effect the other way counts as inactive or inconclusive)
Outline: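 Phospholipid accumulation was scored by imaging: fixed, Hoechst-counterstained HepG2 cells stained with LipidTOX Red after 24 h compound exposure at 37 C. Read-outs were pit count and pit intensity per well or per cell, with amiodarone and DMSO controls.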

[8] = qHTS assay to identify small molecule agonists of the sonic hedgehog signaling (Shh) pathway (AID 1259368; calls by dose curve;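 note: NIH/3T3-derived 3T3Gli1-Luc cells carrying a stable Gli1-driven firefly luciferase reporter; series mostly up to about 92 µM; nearly all actives have a fitted effect of over 15% in size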)
Outline: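 Cells of a mouse NIH/3T3 clone stably expressing luciferase under the Gli1 transcriptional response element are exposed to test chemicals for 24 hr at 37 C. Pathway activation is detected as a rise in luminescence.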

[9] = target: Estrogen receptor (Homo sapiens) (UniProt P03372); assay: qHTS assay to identify small molecule antagonists of the estrogen receptor alpha (ER-alpha) signaling pathway using the BG1 cell line in the presence of 0.1 nM 17-beta-estradiol (AID 1259244); note: nearly all actives have a fitted effect of over 50% in size
Outline: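 Antagonist mode: compounds in DMSO are pinned onto VM7Luc4E2 reporter cells, 0.1 nM final 17beta-estradiol is added, and after 22 h at 37C luciferase luminescence is measured with ONE-Glo.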
% is set by controls: 0 for no effect and ±100 for the full control effect.

Sequence of Estrogen receptor (Homo sapiens) (P03372 whole entry, looked up): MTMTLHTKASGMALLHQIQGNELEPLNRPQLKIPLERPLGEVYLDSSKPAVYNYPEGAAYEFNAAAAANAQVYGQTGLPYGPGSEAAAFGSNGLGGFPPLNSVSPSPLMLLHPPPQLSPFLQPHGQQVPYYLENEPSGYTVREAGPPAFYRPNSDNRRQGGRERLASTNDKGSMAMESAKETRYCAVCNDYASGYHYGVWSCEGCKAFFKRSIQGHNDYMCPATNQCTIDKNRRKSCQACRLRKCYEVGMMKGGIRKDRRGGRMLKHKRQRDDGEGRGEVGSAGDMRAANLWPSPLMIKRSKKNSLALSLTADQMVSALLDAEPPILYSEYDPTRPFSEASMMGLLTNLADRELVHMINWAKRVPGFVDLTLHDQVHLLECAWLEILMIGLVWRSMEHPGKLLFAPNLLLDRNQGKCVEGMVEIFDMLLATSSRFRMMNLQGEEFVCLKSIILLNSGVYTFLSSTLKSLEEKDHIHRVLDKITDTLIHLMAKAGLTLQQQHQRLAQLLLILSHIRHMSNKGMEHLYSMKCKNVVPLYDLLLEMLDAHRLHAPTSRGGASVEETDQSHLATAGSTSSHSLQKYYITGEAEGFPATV

ClP(Cl)(Cl)(Cl)Cl
inactive: Potency [1] | Potency [2] | Potency [3] | Potency [4] | Potency [5] | Potency [6]

OCCCBr
inactive: Potency [1] | Potency [2] | outcome [7] | Potency [4] | Potency [5] | Potency [6] | Potency [8]

CCCC(Cn1cncn1)c1ccc(Cl)cc1Cl (configuration not stated)
inactive: Potency [1] | Potency [2] | Potency [3] | Potency [4] | Potency [5] | Potency [6]

O=C1CN=C(c2ccccc2)c2cc(Cl)ccc2N1CC1CC1
inactive: Potency [1] | Potency [2] | outcome [7] | Potency [4] | Potency [5] | Potency [6] | Potency [8]

Clc1cccc(SC2CCNCC2)n1
inactive: Potency [1] | Potency [2] | outcome [7] | Potency [3] | Potency [4] | Potency [5] | Potency [8]

CCCCCCCCOC(=O)c1ccc(C(=O)OCCCCCCCC)c(C(=O)OCCCCCCCC)c1
inactive: Potency [1] | Potency [2] | Potency [3] | Potency [4] | Potency [5] | Potency [6]

COC(=O)c1cncn1C(C)c1ccccc1 (configuration not stated)
inactive: Potency [1] | Potency [2] | outcome [7] | Potency [3] | Potency [4] | Potency [5] | Potency [6] | Potency [8]

CC(C)N(CCC(C(N)=O)(c1ccccc1)c1ccccn1)C(C)C (configuration not stated)
inactive: Potency [1] | Potency [2] | outcome [7] | Potency [3] | Potency [4] | Potency [5] | Potency [6] | Potency [8]

NCC(CC(=O)O)c1ccc(Cl)cc1 (configuration not stated)
inactive: activity change, negative = cytotoxicity [1] 0.211% [at 0.349 µM] | viability change, negative = cytotoxic [2] 0.181% [at 0.349 µM] | outcome [7] | activity change, negative = inhibition [3] 13.2% [at 0.349 µM] | viability change, negative = cytotoxic [5] 4.25% [at 0.349 µM] | viability change, negative = cytotoxic [6] 1.24% [at 0.349 µM] | activity change [8] -1.29% [at 0.349 µM, hits give high values]

O=C1c2ccccc2C(=O)C1C(=O)C(c1ccccc1)c1ccccc1
inactive: Potency [1] | Potency [2] | outcome [7] | Potency [3] | Potency [4] | Potency [5] | Potency [6] | Potency [8]

O=[Se]=O
active: Potency [2] 12.1 µM
inactive: Potency [1] | Potency [3] | Potency [4] | Potency [5] | Potency [6]

CC(C)(Cl)[N+](=O)[O-]
inactive: Potency [1] | Potency [2] | Potency [3] | Potency [4] | Potency [5] | Potency [6]

O=C=Nc1ccc(Cl)cc1
inactive: Potency [1] | Potency [2] | Potency [9] | Potency [4] | Potency [5] | Potency [8]

ClC=C(Cl)Cl
inactive: Potency [1] | Potency [2] | outcome [7] | Potency [3] | Potency [4] | Potency [5] | Potency [6] | Potency [8]

COC(N)=O
inactive: Potency [1] | Potency [2] | Potency [9] | Potency [4] | Potency [5] | Potency [6] | Potency [8]

CCC(Br)(CC)C(=O)NC(N)=O
inactive: Potency [1] | Potency [2] | Potency [3] | Potency [4] | Potency [5] | Potency [6]

COc1cc(Cl)c(OC)cc1Cl
inactive: Potency [1] | Potency [2] | Potency [9] | Potency [4] | Potency [5] | Potency [6] | Potency [8]

CCCC(=O)Cl
inactive: Potency [1] | Potency [2] | Potency [9] | Potency [4] | Potency [5] | Potency [6] | Potency [8]

O=C1NCN(c2ccccc2)C12CCN(CCCOc1ccc(F)cc1)CC2
inactive: Potency [1] | Potency [2] | outcome [7] | Potency [3] | Potency [4] | Potency [6] | Potency [8]

ClCc1ccccc1
inactive: Potency [1] | Potency [2] | Potency [9] | Potency [4] | Potency [5] | Potency [8]

O=C(O)c1ccccc1C(=O)Nc1cccc2ccccc12
inactive: Potency [1] | Potency [2] | Potency [3] | Potency [4] | Potency [5] | Potency [6]

CCN(C)N=O
inactive: Potency [1] | Potency [2] | Potency [9] | Potency [5] | Potency [6] | Potency [8]

Brc1ccc(Oc2ccccc2)cc1
inactive: Potency [1] | Potency [2] | Potency [3] | Potency [4] | Potency [5] | Potency [6]

CN(N=O)c1ccc([N+](=O)[O-])cc1
inactive: Potency [1] | Potency [2] | Potency [3] | Potency [4] | Potency [5] | Potency [6] | Potency [8]

CC(C)O.CC(C)O.OCCN(CCO)CCO.OCCN(CCO)CCO.[Ti]
inactive: Potency [1] | Potency [2] | Potency [3] | Potency [4] | Potency [5] | Potency [6] | Potency [8]

[O-][Cl+]O
inactive: Potency [1] | Potency [2] | Potency [4] | Potency [5] | Potency [6] | Potency [8]

CCOP(O)OCC
inactive: Potency [1] | Potency [2] | Potency [3] | Potency [4] | Potency [5] | Potency [6] | Potency [8]

O=C(CBr)c1ccccc1
inactive: Potency [1] | Potency [2] | Potency [3] | Potency [4] | Potency [5] | Potency [8]

CC/C(=N\OC/C=C/Cl)C1=C(O)CC(C2CCOCC2)CC1=O (configuration not stated)
inactive: Potency [1] | Potency [2] | Potency [3] | Potency [5] | Potency [6] | Potency [8]

N#Cc1ccc(Cl)cc1
inactive: Potency [1] | Potency [2] | Potency [3] | Potency [4] | Potency [5] | Potency [6] | Potency [8]

CCCCc1c(C)nc(NCC)nc1OS(=O)(=O)N(C)C
active: Potency [5] 30.6 µM
inactive: Potency [1] | Potency [2] | Potency [3] | Potency [4] | Potency [8]

CCOC(=O)[C@]1(c2ccccc2)Oc2ccccc2[C@@H]1N
inactive: Potency [1] | Potency [2] | Potency [4] | Potency [5] | Potency [6] | Potency [8]

— PubChem BioAssay (Tox21)
